In the library only some 2.7% were active in any assay of this set; here they are far more common.
SENP6 inh: inhibitors of human SENP6 protease. 1.8% of 330,000 active. inhibition, % at 10 µM. Recombinant SENP6 catalytic domain, aminoluciferin luminescence. Q9GZR1;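 active = inhibition above about 50% at the single tested dose, limit read from the data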;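 note: plate controls were DMSO wells with enzyme for no effect and DMSO wells lacking enzyme for full effect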
SENP8 block-1: blocks human SENP8 cleavage of Nedd8 substrate | recombinant SENP8, Nedd8 substrate fluorescence | inhibition, % at 20 µM | 0.64% of 360,000 active; in the data active = inhibition mostly above about 40%, no sharp cut-off; inactive = mostly below about 27%
Target sequence (Q96LD8 whole entry, looked up): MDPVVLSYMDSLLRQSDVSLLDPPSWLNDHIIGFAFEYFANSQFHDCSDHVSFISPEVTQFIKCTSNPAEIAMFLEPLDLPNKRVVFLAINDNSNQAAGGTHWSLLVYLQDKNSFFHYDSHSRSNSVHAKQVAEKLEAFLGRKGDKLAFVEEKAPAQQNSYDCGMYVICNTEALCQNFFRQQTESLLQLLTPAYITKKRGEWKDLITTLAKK
HSP90 inh: HSP90 refolding inhibition in rabbit reticulocyte lysate | 0.91% of 290,000 active | inhibition, % at 5.6 µM | luciferase refolding luminescence, 3 h;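 active = inhibition above the screen-wide mean plus 3 SD, computed separately per campaign, cut at about 16% in these data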;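 note: 0% = DMSO wells and 100% = 60 µM geldanamycin wells; inhibitors lower the luminescence because luciferase stays unfolded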
SENP8 block-2: inhibitors of human SENP8 protease; purified SENP8, Z-RLRGG-aminoluciferin cleavage, luminescence; inhibition, % at 10 µM; 1.2% of 330,000 active; AID 2540; in the data active = inhibition above about 50%
SENP7 block: blocks the human protease SENP7 | Q9BQF6 | recombinant SENP7, Z-RLRGG-aminoluciferin luminescence, 40 min | inhibition, % at 5 µM | 1.5% of 330,000 active;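 active = inhibition above about 50% at the single test dose, limit read from the data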;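 note: plate controls were DMSO with enzyme for no effect and no enzyme buffer wells for full effect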
Target sequence (Q9BQF6 706-1050 limits assumed): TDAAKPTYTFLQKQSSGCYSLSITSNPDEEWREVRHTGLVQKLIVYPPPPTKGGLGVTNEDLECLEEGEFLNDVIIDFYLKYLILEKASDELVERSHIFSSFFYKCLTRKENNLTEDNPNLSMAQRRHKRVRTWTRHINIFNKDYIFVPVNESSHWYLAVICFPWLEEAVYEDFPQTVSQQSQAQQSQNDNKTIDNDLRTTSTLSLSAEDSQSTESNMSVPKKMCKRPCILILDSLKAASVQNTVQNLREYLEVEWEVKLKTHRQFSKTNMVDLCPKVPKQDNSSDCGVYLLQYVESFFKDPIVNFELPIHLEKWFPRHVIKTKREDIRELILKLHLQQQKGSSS
SENP8 inh conf: confirmation of human SENP8 protease inhibitors. purified SENP8, Nedd8-AMC/pro-Nedd8 cleavage fluorescence, 30 min. inhibition, % at 25 µM. 15% of 1,400 active. shares compounds with SENP8 block-1; in the data active = inhibition mostly above about 39%, no sharp cut-off; inactive = mostly below about 34%
Active calls of the source: *; x = not tested or not shown.

SMILES	SENP6 inh	SENP8 block-1	HSP90 inh	SENP8 block-2	SENP7 block	SENP8 inh conf
O=C(OCn1nnc2ccccc2c1=O)C1CCCCC1	-31	42*	-2	-5	6	12
O=C(CCN1C(=O)c2ccccc2C1=O)Nc1ccc(-c2nc3ccccc3s2)cc1	-9	-436	7	-1	-12	x
CCOC(=O)C1(Cc2cccc(Cl)c2)CCCN(C(=O)CCN2CCCC2=O)C1 (configuration not stated)	-2	6	2	-10	-5	x
Oc1c(C=Nc2ccccc2)sc(=S)n1Cc1ccccc1	9	1	0	0	-7	x
COc1ccc(C2c3ccc(O)cc3Oc3ncn4nc(-c5ccccn5)nc4c32)cc1OC (configuration not stated)	-20	1	3	-9	-7	x
Cc1ccoc1C(=O)NCCCNC(=O)c1occc1C	-4	62*	0	1	-1	82*
COc1ccc(C(=O)/C=C/c2ccc(C)cc2)c(OC(=O)c2ccc([N+](=O)[O-])cc2)c1	27	43*	-3	10	-12	-1
CC1(C)Cc2cccc(OCC(=O)OCC(=O)Nc3cccc(S(N)(=O)=O)c3)c2O1	-15	40*	-2	-4	0	8
CCc1cc(C(=O)c2ccc(Br)cc2)c(NC(=O)CN(CC)CC)s1	-6	18	-2	-7	1	x
CCC(=O)Nc1cc(NC(=O)CSc2nnc(C(C)C)n2CC)ccc1C	2	29	0	1	3	x
O=C(CN1C(=O)CSC1=O)N1CCc2ccccc2C1	36	42*	3	-2	3	63*
CC(C)(C)NC(=O)CSc1nnc(-c2c[nH]c3ccccc23)o1	-5	-44	1	1	9	x
Cc1[nH][nH]c(=O)c1C(c1c(C)[nH][nH]c1=O)c1cn(C)c2ccccc12	x	77*	4	x	x	50*
COC(=O)c1ccc2c(=O)n(CCCN3CCCC3=O)c(=S)[nH]c2c1	3	4	6	6	-3	x
O=C1CCC(C(=O)O)N1 (configuration not stated)	-16	52*	-2	3	-2	17
Cc1cc(C(=O)Nc2cccnc2)no1	-13	12	1	-1	-7	x
COc1cccc(/C=C2\Sc3ccc(C(=O)NCc4cccnc4)cc3N(C)C2=O)c1	-20	-84	-1	-7	5	x
Cc1nn(Cc2ccc(Cl)c(Cl)c2)c(C)c1NC(=O)c1cn(-c2ccccc2)nc1-c1ccccc1	-3	40*	2	-5	-5	7
O=[N+]([O-])c1ccc(N2CCN(S(=O)(=O)c3ccccc3)CC2)cc1NCc1cccnc1	0	50*	2	-4	-6	14
COc1ccc(CCN2CC34C=CC(O3)C(C(=O)NCc3ccccc3Cl)C4C2=O)cc1OC (configuration not stated)	4	47*	0	2	5	16
CC1=C(/C=N/Nc2ccc([N+](=O)[O-])cc2[N+](=O)[O-])C(C)(C)CCC1	-6	46*	1	-3	7	2
O=C(N/N=C/c1ccc2c(c1)OCO2)c1ccc(Cl)cc1Cl	-30	3	-3	-4	4	x
CCCCc1ccc(NC(=S)Nc2ccc(Nc3ccc(OC)cc3)cc2)cc1	-17	42*	2	-13	4	22
CC(C)(C)c1ccc(-c2nc(N)nc(N)n2)cc1	-4	22	0	-2	-5	x
CC(C)CCNC(=O)C(c1ccco1)N(C(=O)Cn1nnc2ccccc21)c1ccc2c(c1)OCO2 (configuration not stated)	-14	14	3	-7	10	x
SMILES	SENP6 inh	SENP8 block-1	HSP90 inh	SENP8 block-2	SENP7 block	SENP8 inh conf
COc1cc(/C=N/Nc2ccccc2)ccc1OC(=O)c1cccs1	x	x	-2	x	x	x
Nc1ccc(C2CCCc3nonc32)c2nonc12 (configuration not stated)	27	57*	3	2	10	4
CCCCn1c(SCc2nc3ccccc3s2)nc2cc(S(N)(=O)=O)ccc21	-12	-9	5	-3	-1	x
O=C(N/N=C/c1cc([N+](=O)[O-])ccc1Cl)c1cc(-c2ccccc2)nc2ccccc12	-21	41*	-1	-4	-4	-5
CCOc1ccc(-c2nnc(-c3cccnc3)o2)cc1OCC	13	-336	-3	0	9	x
CCC(C(=O)N(C(C)C)C(C)C)c1ccccc1 (configuration not stated)	6	3	x	5	3	x
O=[N+]([O-])c1ccc(N/N=C/c2c[nH]c3ccccc23)cc1	-4	52*	3	-18	3	4
COc1ccccc1NS(=O)(=O)c1cc(NC(=O)c2cccc(S(=O)(=O)N(C)C)c2)ccc1N1CCOCC1	-3	32*	x	-8	5	9
Cc1ccccc1NC(=O)c1cc(=O)c2ccccc2o1	16	11	0	4	2	x
CCn1c(COc2ccc(C)cc2)nc2ccccc21	-18	8	3	11	6	x
Fc1ccc2nc(C(F)(F)F)cc(N3CCOCC3)c2c1	x	-22	-2	x	x	x
Nc1ccc(-c2nc3ccc(-c4nc5ccccc5o4)cc3[nH]2)cc1	-3	-474	4	-4	-7	x
Brc1ccc(Nc2nc(-c3cccnc3)cs2)cc1	-4	2	1	-11	8	x
O=C1c2ccccc2C(=O)N1c1ccccc1	x	42*	x	x	x	4
CC(C)Nc1ccc(C(CC(N)=O)NC(=O)c2ccccc2)cc1[N+](=O)[O-] (configuration not stated)	-10	44*	5	-1	4	7
c1ccc(-c2noc(-c3ccno3)n2)nc1	-17	29	-2	-5	7	x
NS(=O)(=O)c1ccc(N/N=C/c2ccc[nH]2)c([N+](=O)[O-])c1	-11	35*	4	-5	8	17
CN1CCN(CC(=O)n2c3c(c4ccccc42)CCCC3)CC1	20	44*	1	15	4	38
COc1ccc(-c2ccc(C(c3c(C)[nH][nH]c3=O)c3c(C)[nH][nH]c3=O)o2)c([N+](=O)[O-])c1	13	38*	14	20	10	31
CC(C)C[C@H](NC(=O)C1CC(=O)N(c2ccc3c(c2)OCO3)C1)C(=O)NCc1ccco1 (some centres not stated)	-5	1	2	9	6	x
Nc1cc(Cl)nc(N/N=C/c2ccccc2[N+](=O)[O-])n1	-10	52*	1	9	6	29
COc1ccc(/C=N/NS(=O)(=O)c2ccccc2)cc1OC(=O)c1ccc(C)cc1	-3	41*	0	-4	-3	28

Screening results: PubChem, several laboratories
